Screens as filed in PubChem.
PfHsp40 rescue – rescue of PfHsp40-mediated yeast toxicity. S. cerevisiae expressing PfHsp40, growth rescue, ATP luminescence. growth rescue, % at 12.5 µM. 340,000 tested, 0.68% active; in the data active means growth rescue above about 28%, passing the limit was not always enough; inconclusive means no clear call, values can overlap the other calls;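 further: yeast W303a lacking pdr1 and pdr3 grown in galactose medium; growth measured after three days at 30 °C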
Sa RN4220 lethal – kills Staphylococcus aureus RN4220. S. aureus RN4220 growth, OD600, 16 h. inhibition, % (test concentration not listed). 330,000 tested, 0.33% active. AID 1259311; in the data active means inhibition above about 85%
Sa ugtP lethal – growth inhibition of S. aureus ugtP deletion strain; S. aureus RN4220 ugtP deletion, OD600 growth, 16 h; growth inhibition, % (test concentration not listed); 330,000 tested, 0.54% active; AID 1259309; in the data active means growth inhibition above about 68%
Vc quorum ag-1 – inducers of Vibrio cholerae quorum light production without autoinducers; V. cholerae BH1578 lux reporter, luminescence, 6 h; activation, % at 18.7 µM; 350,000 tested, 0.16% active; AID 588436; in the data active means activation mostly above about 9.7%, no sharp cut-off; inconclusive means no clear call, values can overlap the other calls; inactive means mostly below about 3.7%
Mtb betalactam – beta-lactam sensitization of Mtb H37Rv; M. tuberculosis H37Rv growth with meropenem, percent inhibition; inhibition, % at 25 µM; 330,000 tested, 0.27% active;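 further: growth measured after seven days incubation then overnight dye step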
Vc quorum ag-2 – induces V. cholerae light production without autoinducers; shares compounds with Vc quorum ag-1; 620 tested, under 10 active; AID 602243; activation, % at 50 µM; V. cholerae BH1578 lux reporter, luminescence, 6 h
HeLa tox – kills HeLa cells within 24 hours; shares compounds with Vc quorum ag-1; HeLa viability, CellTiter-Glo ATP luminescence; activity change, negative = cytotoxicity, % at 35 µM; 25 tested, under 10 active; AID 624140;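 active means signal drop with fitted half-maximal concentration at or below twice the highest valid dose; inconclusive means flat curve with 30 to 70% loss, or poor fit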
Large screens that a line does not name were inactive (follow-up assays come after a bar, where shown). Sampled rows, rich in hits. Any-hit rate of the full collection: about 1.2%. Unless noted, how the calls were made is not given here.

CC[C@@]12C(=O)N(c3cccc(Br)c3)C(=O)N1C(c1ccc(OC)cc1)C1C(=O)N(C(C)(C)C)C(=O)C12 (stereo partly specified)	none (no result: PfHsp40 rescue, Vc quorum ag-1, Mtb betalactam)
COc1ccc(NC(=O)CCS(=O)(=O)c2ccc3c(c2)CCCN3C(C)=O)cc1Cl	Vc quorum ag-1 17 | Vc quorum ag-2 inactive
CCCc1cc(=O)n2[nH]cc(-c3ccc(Cl)cc3)c2n1	Sa RN4220 lethal 99, Sa ugtP lethal 99, Vc quorum ag-1 41 | Vc quorum ag-2 inactive
COc1ccccc1NC(=O)COC(=O)c1cc2c(s1)CCC2	none (no result: Vc quorum ag-1, Mtb betalactam) | Vc quorum ag-2 inactive | HeLa tox inactive
O=C(CC(c1ccccc1)(c1ccccc1)c1ccccc1)NC(Cc1ccccc1)C(=O)O (stereo unspecified)	none (no result: PfHsp40 rescue, Vc quorum ag-1, Mtb betalactam)
O=C1NC(=S)S/C1=C\c1ccc2ccccc2c1	none (no result: Sa RN4220 lethal, Sa ugtP lethal)
N#CC(=NNc1ccccc1F)C(=N)N1CCOCC1	none (no result: PfHsp40 rescue, Vc quorum ag-1, Mtb betalactam)
CCc1ccc2c(c1)c1nnc(NN)nc1n2CC	Vc quorum ag-1 135, Mtb betalactam inconclusive | Vc quorum ag-2 inactive
Cc1cccc[n+]1CCCCCCCCCC[n+]1ccccc1C	none
Cc1ccc(S(=O)(=O)Nc2ccccc2C(=O)Nc2nc(-c3ccc(F)cc3)cs2)cc1	PfHsp40 rescue inconclusive, Sa RN4220 lethal 89, Sa ugtP lethal 89
Cc1nc(C)c(C(=O)NN=Cc2cc(Br)ccc2O)s1	none (no result: PfHsp40 rescue, Vc quorum ag-1, Mtb betalactam)
Cc1cccc(OCCn2cc(C=NNC(=O)c3ccncc3)c3ccccc32)c1	none (no result: PfHsp40 rescue, Vc quorum ag-1, Mtb betalactam)
CC(C#N)On1c(SC(C)C#N)nc2ccccc2c1=O (stereo unspecified)	none | Vc quorum ag-2 inactive
CC(=NNC(=O)c1cc(C2CC2)[nH]n1)c1cccs1	none (no result: PfHsp40 rescue, Vc quorum ag-1, Mtb betalactam)
O=C(Nc1nnc(-c2ccc3c(c2)OCCO3)o1)C1CCCCC1	none (no result: Vc quorum ag-1, Mtb betalactam) | HeLa tox inactive
CC(=NNC(=O)c1nn(C)cc1Br)c1ccncc1	none (no result: PfHsp40 rescue, Vc quorum ag-1, Mtb betalactam)
COc1ccc(C(O)=C2C(=O)C(=O)N(CCN(C)C)C2c2ccccc2)cc1Cl (stereo unspecified)	none (no result: PfHsp40 rescue, Vc quorum ag-1, Mtb betalactam)
O=C(CN1CCCCC1)c1ccc(OC(F)F)cc1	none
COc1ccc(OC)c(NC(=O)COC(=O)c2cc3c(s2)CCC3)c1	none | Vc quorum ag-2 inactive
CCN(CC(=O)Nc1c(F)cccc1F)C(=O)C1CC(=O)N(c2ccccc2OC)C1 (stereo unspecified)	none | Vc quorum ag-2 inactive
CCOC(=O)C1C2COc3cc(OC)ccc3C2N2C(=O)c3cc(OC)c(OC)cc3NC(=O)[C@@]12C (stereo partly specified)	none (no result: PfHsp40 rescue, Vc quorum ag-1, Mtb betalactam)
O=C(c1cc2ccccc2cc1O)N1CCN(c2ccccc2O)CC1	none | Vc quorum ag-2 inactive
CCOC(=O)c1c(NC(=S)Nc2ccc(Cl)cc2)sc(C)c1C	none (no result: Sa RN4220 lethal, Sa ugtP lethal, Mtb betalactam) | Vc quorum ag-2 inactive
CC1(CC(=O)NN=Cc2cc3c(cc2Br)OCO3)OCCO1	none (no result: PfHsp40 rescue, Vc quorum ag-1, Mtb betalactam)
O=C(NNC1=C(C(=O)C(F)(F)F)CCC1)c1ccccc1Cl	none (no result: Vc quorum ag-1)
CCN1C(=O)C2C(c3ccc(-c4cccc(Cl)c4)cc3)N3CCC[C@@]3(C(=O)OC)C2C1=O (stereo partly specified)	none (no result: PfHsp40 rescue, Vc quorum ag-1, Mtb betalactam)
N#Cc1ccccc1NC(=O)CNc1ccccc1N1CCCCC1	Vc quorum ag-1 160 | Vc quorum ag-2 inactive
COc1ccc(/C=C2\SC(=S)N(NS(=O)(=O)c3ccc(C)cc3)C2=O)c(OC)c1	none (no result: Sa RN4220 lethal, Sa ugtP lethal)
Cc1nc2ccc(NC(=O)Cc3ccc(Br)cc3)cc2s1	none
CCn1nnnc1NCc1cccc(OC)c1	none (no result: PfHsp40 rescue, Sa RN4220 lethal, Sa ugtP lethal, Vc quorum ag-1, Mtb betalactam) | HeLa tox inactive
COc1ccc(CC(=O)Nc2nccs2)cc1OC	none
Cc1ccsc1C=NNC(=O)C1CC(=O)N(c2ccccc2)C1 (stereo unspecified)	none (no result: PfHsp40 rescue, Vc quorum ag-1, Mtb betalactam)
COCCCNC(=O)c1ccc2c(=O)n(C3CCCC3)c(=S)[nH]c2c1	none | Vc quorum ag-2 inactive
COc1cc(OC)c(OC)cc1C=NNC(=O)c1ccc(=O)n(C)c1	none (no result: PfHsp40 rescue, Vc quorum ag-1, Mtb betalactam)
COCCSc1ccccc1C(=O)Nc1nnc(COC)s1	none | Vc quorum ag-2 inactive
COc1ccc(OC)c(NC(=O)Nc2cccc(Cn3cccn3)c2)c1	none | Vc quorum ag-2 inactive
Nc1nnc(SCC(=O)Nc2ccc3c(c2)OCCO3)s1	none | Vc quorum ag-2 inactive
Cc1onc(-c2c(Cl)cccc2Cl)c1C(=O)NC1C(=O)N2C1SC(C)(C)C2C(=O)O (stereo unspecified)	Sa RN4220 lethal 101, Sa ugtP lethal 100
CCCNC(=O)Cc1ccsc1	none | Vc quorum ag-2 inactive
CCc1ccc(C(=O)OCC(=O)NC2CCCC2)cc1	none (no result: Vc quorum ag-1) | Vc quorum ag-2 inactive
O=C(NN=C1CC2CCC1C2)c1cc2ccccc2cc1O (stereo unspecified)	none (no result: PfHsp40 rescue, Vc quorum ag-1, Mtb betalactam)
CCOC(=O)CSc1nc(N)c(C#N)c(-c2cccs2)c1C#N	Vc quorum ag-1 44 | Vc quorum ag-2 inactive
Cc1noc(C)c1NC(=O)Nc1ccc2c(c1)C(=O)N(C(C)CO)CC(C)C(CN(C)S(=O)(=O)c1ccccc1)O2 (stereo unspecified)	none (no result: PfHsp40 rescue, Vc quorum ag-1, Mtb betalactam)
CC1CN(C(C)CO)C(=O)c2cc(NC(=O)C3CC3)ccc2OC1CN(C)C(=O)NC1CCCCC1 (stereo unspecified)	none (no result: PfHsp40 rescue, Vc quorum ag-1, Mtb betalactam)
CCOC(=O)Cc1c(C)[nH]c(=S)[nH]c1=O	Vc quorum ag-1 17 | Vc quorum ag-2 inactive
O=c1oc2ccccc2cc1-c1csc(Cc2nc(-c3ccc(Cl)cc3)cs2)n1	none
CC(CC(=O)Nc1cccc2c1CCCC2)=NNC=O	none (no result: PfHsp40 rescue, Vc quorum ag-1, Mtb betalactam)
O=C(CN1CCOCC1)NN=Cc1c(O)ccc2ccccc12	none (no result: PfHsp40 rescue, Vc quorum ag-1, Mtb betalactam)
CC(=NNC(=S)Nc1ccccc1)c1ccccn1	none (no result: PfHsp40 rescue, Sa RN4220 lethal, Sa ugtP lethal, Mtb betalactam)
COc1cc(C(=O)C(=O)c2ccc(O)c(OC)c2)ccc1O	none
CS(=O)(=O)N1CCN(c2ccc(NC(=S)NC(=O)c3ccc4c(c3)OCO4)cc2)CC1	Sa ugtP lethal 93
O=C(NCC(F)(F)F)Nc1ncccn1	Vc quorum ag-1 15 | Vc quorum ag-2 inactive
CCCCCCc1cc2cc(-c3nnc(-c4ccccc4OC)o3)c(=O)oc2cc1O	none (no result: Sa RN4220 lethal, Sa ugtP lethal)
COC1=C(C)C(O)=C(C(=O)C=Cc2ccccc2)C(=O)C1(C)C	none (no result: PfHsp40 rescue, Vc quorum ag-1, Mtb betalactam)
CCOc1ccc(CNC(=O)Cn2c(=O)c3cccn3c3ccccc32)cc1	Vc quorum ag-1 25 | Vc quorum ag-2 inactive
COc1ccc(/C(N)=N/OC(=O)Cc2ccccc2OC)cc1	none | Vc quorum ag-2 inactive
CCCOc1cc(C)c(S(=O)(=O)NCCOC)cc1C	none | Vc quorum ag-2 inactive
CCc1cc(C(=O)c2ccccc2OC)c(N)s1	none | Vc quorum ag-2 inactive
COc1cc2c(c(OC)c1OC)C(c1ccc(C)cc1)CC(=O)O2 (stereo unspecified)	none (no result: Mtb betalactam) | Vc quorum ag-2 inactive
COc1ccc(C2CC(=O)C=C(c3cc(OC)ccc3OC)C2)cc1 (stereo unspecified)	none (no result: PfHsp40 rescue, Vc quorum ag-1, Mtb betalactam)
CC(=O)C(CC(=O)N1CCCc2ccccc21)C(=O)Nc1ccc(F)cc1 (stereo unspecified)	none | Vc quorum ag-2 inactive
O=C(Oc1nsnc1N1CCCCC1)N1CCOCC1	none | Vc quorum ag-2 inactive
O=C(c1cccc(S(=O)(=O)N2CCc3ccccc32)c1)N1CCc2ccccc2C1	none
Oc1ccc(CC2CNCCN2CC2CCCCC2)cc1 (stereo unspecified)	none (no result: PfHsp40 rescue, Vc quorum ag-1, Mtb betalactam)
